The source of these data is PubChem BioAssay (EPA / NIEHS).

Records with an inconclusive call do not appear. Active and inactive are the calls of the source. The calls were made as follows: active = hit-call score of the fitted dose curve at least 0.9, where 1 is the maximum; inconclusive = response in the unintended direction; inactive = score below 0.9.

For orientation: AC50 means the concentration at which the activity in the assay is half-maximal.

Cytochrome P450 3A4 (Homo sapiens), sequence (P08684 whole entry, looked up): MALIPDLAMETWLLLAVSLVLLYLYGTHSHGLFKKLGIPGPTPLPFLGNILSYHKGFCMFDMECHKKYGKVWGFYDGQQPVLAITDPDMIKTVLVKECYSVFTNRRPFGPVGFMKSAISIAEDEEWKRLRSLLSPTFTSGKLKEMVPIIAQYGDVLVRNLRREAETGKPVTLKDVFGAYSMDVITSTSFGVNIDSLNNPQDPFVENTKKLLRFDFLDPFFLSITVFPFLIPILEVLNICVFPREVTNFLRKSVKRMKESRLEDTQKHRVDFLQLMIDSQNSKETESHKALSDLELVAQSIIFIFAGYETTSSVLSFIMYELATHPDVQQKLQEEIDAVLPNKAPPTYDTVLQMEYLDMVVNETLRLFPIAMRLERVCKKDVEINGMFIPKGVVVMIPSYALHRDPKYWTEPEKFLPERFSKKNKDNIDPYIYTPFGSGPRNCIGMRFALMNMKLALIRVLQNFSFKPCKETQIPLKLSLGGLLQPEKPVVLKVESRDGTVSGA

Read-out in this assay: Cytochrome P450 3A4 (Homo sapiens) (UniProt P08684)
Nature of the assay: CLD_CYP3A4_48hr: CellzDirect (CLD) Gene Expression Assay for xenobiotic metabolism (CYP3A4) at 48 hours (AID 2283698). As for the experimental part:
CLD_48hr is a cell-based, multiplexed-readout assay that uses hepatocyte, a human liver primary cell, with measurements taken at 48 hours after chemical dosing in a 96-well plate.CLD_CYP3A4_48hr is one of 16 assay component(s) measured or calculated from the CLD_48hr assay. It is designed to make measurements of mRNA induction, a form of inducible reporter, as detected with chemiluminescence signals by Quantitative Nuclease Protection Assay (qNPA) technology.Data from the assay component CLD_CYP3A4_48hr was analyzed at the endpoint, CLD_CYP3A4_48hr, in the positive analysis fitting direction relative to DMSO as the negative control and baseline of activity. Using a type of inducible reporter, gain-of-signal activity can be used to understand changes in the reporter gene as they relate to the gene CYP3A4. Furthermore, this assay endpoint can be referred to as a primary readout. To generalize the intended target to other relatable targets, this assay endpoint is annotated to the cyp intended target family, where subfamily is xenobiotic metabolism.
Human hepatocyte cultures were treated daily for two consecutive days with fresh dosing solutions containing appropriate concentrations of the 320 ToxCast chemicals (chemical identities were blinded to CellzDirect and other ToxCast collaborators), vehicle control (0.2% DMSO), and positive control inducers as summarized in Table 1. Due to the large number of treatment groups and chemicals examined, the ToxCast chemicals were divided into two groups (spanning two independent cultures of hepatocytes from separate donor preparations (Hu778: ToxCast plates 1 and 2; Hu776: ToxCast plates 3 and 4). Each preparation of human hepatocyte cultures was treated with respective vehicle control, medium only control, set of six positive controls/reference chemicals for the five hepatic receptor pathways, and a subset of eight of the ToxCast chemicals (indoxacarb, pyrithiobac-sodium, norflurazon, cyhalofop-butyl, methomyl, thiram, acetochlor, and propiconazole). These replicate data, coupled with internal replicates designed within the blinded ToxCast chemical library, provided additional data to evaluate interindividual differences between hepatocyte preparations and their potential impact on chemical profiles.Cell morphology and integrity were evaluated using phase-contrast microscopy as an indicator of hepatocyte cell health (Tyson & Green, 1987). Cultures for each treatment group (i.e., media, vehicle [0.2% DMSO], positive control inducers [multiple concentrations], and the ToxCast chemicals [multiple concentrations]) were observed and cell morphology was assessed relative to vehicle control cultures at each harvest time point (0, 6, 24, or 48 h). […] Images were evaluated at the conclusion of the study to assess changes in cell integrity and account for the effects of chemical exposure on uncharacteristic changes in concentration-dependent gene expression profiles. The results from these determinations of apparent cytotoxicity were annotated (yes/no) alongside the corresponding qNPA data for reference.At the conclusion of each treatment period, hepatocyte cultures (96-well) were washed with 1 volume of HBSS, lysed by addition of 25 ul ArrayPlate lysis buffer (HTG, Tucson, AZ), and 70 ul/well of Denaturation Oil, denatured by incubation at 95C for 10 min, and frozen at approximately -70C until analysis by nuclease protection assay (qNPA) (Roberts et al., 2007). For qNPA analysis, cell lysates were thawed at 50C for approximately 30 min, qNPA probes were added, and samples were incubated at 95C for 10 min to begin the detection process by denaturing the target RNA, dissociating the duplexes and secondary structure hybridization. At the conclusion of the hybridization period, S1 nuclease reagent was added to each sample to digest all nonprotected nucleotides at 50C for 60-90 min. […]
Take `Cc1nc(N(C)C)nc(OC(=O)N(C)C)c1C`: the molecule was called inactive. As to `Nc1c(Cl)c(Cl)nc(C(=O)O)c1Cl`, the outcome was inactive.

For `CC(C)NC(=O)N1CC(=O)N(c2cc(Cl)cc(Cl)c2)C1=O`, the AC50 was 13.5 µM (active). For the molecule `CSC(=O)c1c(C(F)F)nc(C(F)(F)F)c(C(=O)SC)c1CC(C)C`, the AC50 was 0.645 µM (active). Regarding `CN=C=S`, the call was inactive. As for `CC(C)N1C(=O)c2ccccc2NS1(=O)=O`, the call was inactive. Regarding `C=CCOC(=O)C(C)(C)OC(=O)c1cc(-n2c(=O)cc(C(F)(F)F)n(C)c2=O)ccc1Cl`, the AC50 is 2.79 µM (active). Take `CC(C)C1(C)N=C(c2ncccc2C(=O)O)NC1=O` (stereo not given): the molecule was called inactive. On to `Cc1c(COC(=O)[C@@H]2[C@H](/C=C(\Cl)C(F)(F)F)C2(C)C)cccc1-c1ccccc1`, for which the AC50 is 4.01 µM (active). For `COc1cc(OC)nc(NC(=O)NS(=O)(=O)c2ncccc2OCC(F)(F)F)n1`, the AC50 was 20 µM (active). For the molecule `CCNC(=O)NC(=O)C(C#N)=NOC`, the result was inactive. Regarding `CC1(C)C(C(=O)OC(C#N)c2cccc(Oc3ccccc3)c2)C1(C)C` (stereo not given), the AC50 is 20 µM (active).

On to `CC(C)(C)C(=O)C(Oc1ccc(Cl)cc1)n1cncn1` (stereo not given), for which the AC50 was 1.5 µM (active).

Regarding `Clc1cccc(C(Cl)(Cl)Cl)n1`, the concentration at half-maximal activity (AC50) was 3.02 µM (active). Regarding `CCCN(CC)CC1COC2(CCC(C(C)(C)C)CC2)O1` (stereo not given), the AC50 was 2.82 µM (active). Take `CCOP(=O)(OCC)Oc1nc(Cl)c(Cl)cc1Cl`: the call was inactive.

In the case of `CCN(CC)C(=O)C(C)Oc1cccc2ccccc12` (stereo not given), the half-maximal activity concentration (AC50) is 3.72 µM (active). With `Nc1c(Cl)c(F)nc(OCC(=O)O)c1Cl`, the AC50 is 0.0004 µM (active). In the case of `CCNP(=S)(OC)O/C(C)=C/C(=O)OC(C)C` (stereo not given), the AC50 was 0.654 µM (active). Turning to `CCC(C)n1c(=O)[nH]c(C)c(Br)c1=O` (stereo not given), the molecule was classed as inactive. As to `CCOc1nc(C(Cl)(Cl)Cl)ns1`, the result was inactive.

For the molecule `CCOC(=O)C(C)OC(=O)c1cc(Oc2ccc(C(F)(F)F)cc2Cl)ccc1[N+](=O)[O-]` (stereo not given), the concentration at half-maximal activity (AC50) was 5.01 µM (active). For the molecule `CCCCC(C#N)(Cn1cncn1)c1ccc(Cl)cc1` (stereo not given), the AC50 is 20 µM (active). Regarding `CCN(CC)c1nc(C)cc(OP(=S)(OC)OC)n1`, the concentration at half-maximal activity (AC50) is 3.58 µM (active). For `CCCCOCN(C(=O)CCl)c1c(CC)cccc1CC`, the concentration at half-maximal activity (AC50) was 3.57 µM (active). Take `COc1cc(Cl)c(OC)cc1Cl`: the result was inactive.

In the case of `N#Cc1c[nH]cc1-c1cccc2c1OC(F)(F)O2`, the outcome was inactive. As to `OC(c1ccc(Cl)cc1)(c1ccc(Cl)cc1)C(Cl)(Cl)Cl`, the half-maximal activity concentration (AC50) is 11 µM (active).

Turning to `CCSC(=O)N1CCCCCC1`, the AC50 is 3.97 µM (active). Regarding `O=C(O)c1c(Cl)ccc2cc(Cl)cnc12`, the molecule was classed as inactive. For the molecule `CC(C)N1C(=O)N(c2ccccc2)CSC1=NC(C)(C)C`, the AC50 is 8.18 µM (active). On to `C=C(C)CN(CC)c1c([N+](=O)[O-])cc(C(F)(F)F)cc1[N+](=O)[O-]`, for which the AC50 was 3.97 µM (active). As to `COP(=O)(OC)O/C(C)=C/C(=O)N(C)C`, the result was inactive.

`COP(=S)(OC)Oc1ccc([N+](=O)[O-])c(C)c1`: the AC50 is 0.0472 µM (active). As to `CS(=O)(=O)c1cc(C(F)(F)F)ccc1C(=O)c1cnoc1C1CC1`, the AC50 was 29.1 µM (active). For the molecule `Clc1nc(Cl)nc(Nc2ccccc2Cl)n1`, the molecule was classed as inactive.

As to `N#CN=C1SCCN1Cc1ccc(Cl)nc1`, the AC50 is 20 µM (active). For the molecule `CCOP(=S)(OCC)Oc1nc(Cl)n(C(C)C)n1`, the concentration at half-maximal activity (AC50) is 2.52 µM (active). As for `CNC(=O)Oc1cccc2ccccc12`, the molecule was classed as inactive.

With `COCc1cnc(C2=NC(C)(C(C)C)C(=O)N2)c(C(=O)O)c1` (stereo not given), the molecule was classed as inactive.
